19 compounds from PubChem BioAssay (Tox21) can be followed below.

Test [1] in a line: qHTS assay to identify small molecule agonists of the sonic hedgehog signaling (Shh) pathway (AID 1259368).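 Note: NIH/3T3-derived 3T3Gli1-Luc cells carrying a stable Gli1-driven firefly luciferase reporter; series mostly up to about 92 µM; nearly all actives have a fitted effect of over 15% in size.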 The essentials:
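Cells of a mouse NIH/3T3 clone stably expressing luciferase under the Gli1 transcriptional response element are exposed to test chemicals for 24 hr at 37 C. Pathway activation is detected as a rise in luminescence.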
For orientation: Quantitative high-throughput screening tests each substance at several concentrations.

The nature of test [2]: qHTS assay to identify small molecule antagonists of the sonic hedgehog signaling (Shh) pathway (AID 1259369). Note: nearly all actives have a fitted effect of over 45% in size. Note: potency is the fitted concentration of half-maximal effect. Put shortly:
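Cells are plated and held 4hr at 37 C, compounds (DMSO) are pinned in, conditioned medium is added to stimulate the pathway, and after 24hr luciferase reagent is added for 30min before luminescence is read.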

Test [3] is described as follows: qHTS assay to identify small molecule agonists of the androgen receptor (AR) signaling pathway in the presence of an antagonist - cell viability counter screen (AID 1259379; active = well fitted curve in the direction sought with a large enough effect in the repeat runs; an effect the other way counts as inactive or inconclusive; note: nearly all actives have a fitted effect of over 25% in size; note: potency is the fitted concentration of half-maximal effect). The essentials:
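Cytotoxicity is assessed by CellTiter-Fluor in MDA-kb2 cells carrying an MMTV-driven luciferase reporter. Cells receive 3.0uM nilutamide plus compounds at 15 concentrations and incubate 16 hr at 37C without CO2 before fluorescence reading.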

Test [4] in a line: qHTS assay to identify small molecule agonists of the estrogen receptor beta (ER-beta) signaling pathway - cell viability counter screen (AID 1259380; active = well fitted curve in the direction sought with a large enough effect in the repeat runs; an effect the other way counts as inactive or inconclusive; note: nearly all actives have a fitted effect of over 30% in size; note: potency is the fitted concentration of half-maximal effect). Put shortly: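 Cytotoxicity is measured in parallel with the reporter screen: after 16 hr compound exposure at 37C and a 2 hr LiveBLAzer step, CellTiter-Glo is added to the same ER-beta-UAS-bla HEK293T wells and luminescence read after 30 min.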

The nature of test [5]: qHTS assay to identify small molecule antagonists of the estrogen receptor beta (ER-beta) signaling pathway - cell viability counter screen (AID 1259382; active = well fitted curve in the direction sought with a large enough effect in the repeat runs; an effect the other way counts as inactive or inconclusive; note: nearly all actives have a fitted effect of over 55% in size; note: potency is the fitted concentration of half-maximal effect). Put shortly: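 Cytotoxicity counter screen multiplexed with the beta-lactamase antagonist assay: GripTite HEK293T ER-beta-bla cells were treated 16 hr with test chemicals in the presence of 1nM 17-beta-estradiol, and viability was measured by CellTiter-Glo.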

Test [6] addresses Estrogen receptor (Homo sapiens) (UniProt P03372). The experiment in a line: qHTS assay to identify small molecule agonists of the estrogen receptor alpha (ER-alpha) signaling pathway in the presence of an antagonist (AID 1259383). Note: nearly all actives have a fitted effect of over 15% in size. Note: potency is the fitted concentration of half-maximal effect. The essentials:
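Agonist-mode confirmation in the presence of the ER antagonist ICI-182,780 at 10.0nM final. Breast-derived VM7Luc4E2 reporter cells were exposed to compounds for 22hr, and ERE-driven luciferase was quantified by luminescence.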

The nature of test [7]: qHTS assay to identify small molecule agonists or antagonists of the thyroid stimulating hormone receptor (TSHR) signaling pathway - wild type cell line counter screen (AID 1259384). The essentials:
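Wild-type Hek293 cells, 800/well, 18 h at 37C, then compound with Ro20-1724 for 30 min RT. cAMP by HTRF (cAMP-d2/anti-cAMP cryptate), 1 h RT, fluorescence read. 15 concentrations, triplicates.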

For test [8], the target named is Estrogen receptor beta (Homo sapiens) (UniProt Q92731). The experiment in a line: qHTS assay to identify small molecule antagonists of the estrogen receptor beta (ER-beta) signaling pathway (AID 1259378; active = well fitted inhibition curve with a large enough effect in the signal ratio in the repeat runs, not every such curve was filed as active; the % refers to the signal ratio). The essentials: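 ER-beta-UAS-bla HEK293T cells in 2% charcoal-stripped FBS medium treated with compound plus 1nM final 17-beta-estradiol for 16 hr at 37C. Beta-lactamase reporter read by FRET substrate fluorescence after 2 hours at room temperature.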
Chain of Estrogen receptor beta (Homo sapiens) (Q92731 whole entry, looked up): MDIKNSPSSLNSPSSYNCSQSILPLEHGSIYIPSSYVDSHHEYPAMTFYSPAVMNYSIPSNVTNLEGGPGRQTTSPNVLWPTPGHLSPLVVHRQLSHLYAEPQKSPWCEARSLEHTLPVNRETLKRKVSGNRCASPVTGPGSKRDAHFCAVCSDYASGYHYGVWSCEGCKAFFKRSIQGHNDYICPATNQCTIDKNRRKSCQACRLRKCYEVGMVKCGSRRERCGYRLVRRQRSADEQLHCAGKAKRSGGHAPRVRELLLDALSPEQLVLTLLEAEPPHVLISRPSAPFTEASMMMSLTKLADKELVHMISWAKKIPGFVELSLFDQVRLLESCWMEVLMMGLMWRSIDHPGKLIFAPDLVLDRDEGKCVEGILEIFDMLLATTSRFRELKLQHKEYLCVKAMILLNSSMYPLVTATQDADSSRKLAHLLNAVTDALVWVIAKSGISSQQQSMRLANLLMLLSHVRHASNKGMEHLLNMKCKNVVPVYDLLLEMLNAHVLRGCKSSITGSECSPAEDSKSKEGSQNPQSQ

Test [9] addresses Androgen receptor (Homo sapiens) (UniProt P10275). The experiment in a line: qHTS assay to identify small molecule agonists of the androgen receptor (AR) signaling pathway in the presence of an antagonist (AID 1259381). Note: nearly all actives have a fitted effect of over 15% in size. Put shortly: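 Agonist-mode confirmation screen: human MDA-kb2 cells stably expressing luciferase under an MMTV promoter bearing AR and GR response elements, co-treated with 3.0uM nilutamide (final). Luminescence measured after 16hr compound incubation.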

The structures appear in SMILES notation. Records with an inconclusive call do not appear. Active and inactive are the calls of the source. Unless noted, calls come from the whole dose curve.

Chain of Estrogen receptor (Homo sapiens) (P03372 whole entry, looked up): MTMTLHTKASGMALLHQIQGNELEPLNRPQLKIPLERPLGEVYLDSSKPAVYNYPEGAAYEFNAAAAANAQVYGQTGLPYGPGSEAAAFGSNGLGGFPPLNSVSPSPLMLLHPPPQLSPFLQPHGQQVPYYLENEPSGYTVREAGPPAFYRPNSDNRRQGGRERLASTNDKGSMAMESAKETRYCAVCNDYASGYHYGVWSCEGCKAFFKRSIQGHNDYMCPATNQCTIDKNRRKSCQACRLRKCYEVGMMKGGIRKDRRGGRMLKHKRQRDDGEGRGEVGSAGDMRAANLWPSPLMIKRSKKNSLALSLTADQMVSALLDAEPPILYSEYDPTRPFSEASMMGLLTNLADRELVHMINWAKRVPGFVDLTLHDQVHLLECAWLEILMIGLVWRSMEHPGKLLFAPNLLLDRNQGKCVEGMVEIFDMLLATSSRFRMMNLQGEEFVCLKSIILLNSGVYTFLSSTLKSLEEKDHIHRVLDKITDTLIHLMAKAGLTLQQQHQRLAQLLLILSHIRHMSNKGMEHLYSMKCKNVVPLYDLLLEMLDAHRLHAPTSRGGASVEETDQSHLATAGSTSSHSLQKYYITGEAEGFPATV
Chain of Androgen receptor (Homo sapiens) (P10275 whole entry, looked up): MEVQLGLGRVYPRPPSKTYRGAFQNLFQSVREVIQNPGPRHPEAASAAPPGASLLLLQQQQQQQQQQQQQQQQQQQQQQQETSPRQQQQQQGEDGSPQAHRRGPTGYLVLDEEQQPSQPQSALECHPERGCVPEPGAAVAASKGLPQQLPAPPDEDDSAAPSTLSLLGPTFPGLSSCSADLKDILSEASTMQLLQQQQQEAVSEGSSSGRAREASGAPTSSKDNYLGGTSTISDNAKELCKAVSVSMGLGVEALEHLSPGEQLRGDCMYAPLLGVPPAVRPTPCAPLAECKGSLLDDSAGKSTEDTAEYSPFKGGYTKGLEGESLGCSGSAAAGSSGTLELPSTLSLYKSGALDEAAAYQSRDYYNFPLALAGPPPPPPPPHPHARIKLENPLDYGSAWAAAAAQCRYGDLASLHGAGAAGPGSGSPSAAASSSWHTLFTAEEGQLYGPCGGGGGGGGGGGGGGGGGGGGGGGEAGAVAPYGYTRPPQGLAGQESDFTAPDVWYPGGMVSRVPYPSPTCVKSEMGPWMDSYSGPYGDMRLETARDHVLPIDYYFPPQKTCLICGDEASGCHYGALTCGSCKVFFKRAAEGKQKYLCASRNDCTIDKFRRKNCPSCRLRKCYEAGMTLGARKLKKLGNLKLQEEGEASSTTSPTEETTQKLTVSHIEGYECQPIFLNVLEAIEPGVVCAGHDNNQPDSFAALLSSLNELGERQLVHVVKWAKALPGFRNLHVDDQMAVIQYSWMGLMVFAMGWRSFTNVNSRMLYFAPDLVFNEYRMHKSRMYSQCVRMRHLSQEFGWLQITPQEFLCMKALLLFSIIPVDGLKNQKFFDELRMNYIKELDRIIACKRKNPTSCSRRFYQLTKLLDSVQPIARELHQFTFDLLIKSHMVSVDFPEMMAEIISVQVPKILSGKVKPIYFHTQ

On to `C=CC(C)=O`, for which the Potency entry in [1], in test [2], in test [3], in [4], in test [5] and in [6] was “inactive” throughout. Also, the call in test [7] was inactive.

As to `O=C1C(=O)c2cccc3cccc1c23`, the Potency result in test [1], in test [8], in test [3], in test [5] and in test [6] was “inactive” each time. Moreover, the Potency was 4.32 µM (active) in [2] and 43.2 µM (active) in [4]. Further, the result in test [7] was inactive.

Regarding `O=NN1CCNCC1`, the Potency entry in [1], in [2], in test [3], in test [4], in [5] and in test [6] was “inactive” each time.

Regarding `COC1=CC(=O)O[C@@H](CCc2ccccc2)C1`, the Potency result in test [1], in test [2], in test [8], in [3], in [4] and in test [9] was “inactive” throughout. In addition, in test [5], the Potency result was “inactive”. Further, in test [7], the compound was classed as inactive.

For the compound `BrCCCCBr`, the Potency result in test [1], in [2], in test [3], in test [4], in test [5] and in test [6] was “inactive” each time. For the same compound, the call in test [7] was inactive.

Regarding `CCOS(C)(=O)=O`, the Potency result in test [1], in test [2], in test [3], in [4] and in [5] was “inactive” each time.

For the compound `Sc1ccccc1Cl`, the Potency result in test [1], in [2], in test [3], in [4], in [9] and in [5] was “inactive” throughout. In test [6], the Potency entry is “inactive”. Moreover, the compound was classed as inactive in test [7].

On to `CCCCNP(N)(N)=S`, for which the Potency result in test [1], in test [2], in [8], in test [3], in test [4] and in [5] was “inactive” throughout. For the same compound, the Potency entry in [6] was “inactive”. For the same compound, the compound was classed as inactive in [7].

Take `COP(=S)(OC)Oc1ccc([N+](=O)[O-])cc1Cl`: the Potency result in [1], in test [2], in test [4], in [9], in [5] and in test [6] was “inactive” in each case. The Potency in test [3] is 48.6 µM (active). In addition, the result in [7] was inactive.

Consider `IC(I)=C(I)I`, for which the Potency result in test [1], in [9] and in [6] was “inactive” throughout. Besides, the Potency in [2] is 2.73 µM (active); in [3] it was 27.3 µM (active); in test [4], 21.7 µM (active); in [5], 21.7 µM (active). In addition, the compound was called inactive in test [7].

With `COc1c(C(C)(C)C)cc([N+](=O)[O-])c(C)c1[N+](=O)[O-]`, the Potency entry in test [1], in [2], in test [8], in test [3], in test [4] and in test [5] was “inactive” each time. For the same compound, the Potency entry in [6] is “inactive”.

With `N#Cc1ccc(Cl)cc1`, the Potency entry in test [1], in test [2], in test [3], in test [4], in test [5] and in test [6] was “inactive” throughout. In addition, in test [7], the compound was called inactive.

Regarding `NNC(=O)c1cccnc1`, the Potency entry in [1], in test [2], in test [3], in test [4], in [5] and in test [6] was “inactive” throughout. Further, the compound was called inactive in test [7].

Take `CCOc1nc(F)cc2nc(S(=O)(=O)Nc3c(Cl)cccc3Cl)nn12`: the Potency result in test [1], in [2], in test [8], in test [3], in test [4] and in test [5] was “inactive” each time. Further, the Potency entry in test [6] is “inactive”. Further, the call in test [7] was inactive.

`CCN(C)N=O`: the Potency result in [1], in [2], in test [3], in test [4], in test [5] and in test [6] was “inactive” in each case.

In the case of `O=S1OC[C@@H]2[C@H](CO1)[C@]1(Cl)C(Cl)=C(Cl)[C@@]2(Cl)C1(Cl)Cl` (stereo partly specified), the Potency entry in test [1], in test [2], in test [3], in [4], in test [9] and in test [5] was “inactive” each time. The Potency entry in [6] was “inactive”. Further, in test [7], the call was inactive.

On to `c1cc2ccc3cccc4ccc(c1)c2c34`, for which the Potency result in test [1], in test [2], in test [3] and in test [9] was “inactive” throughout. For the same compound, the Potency is 32.1 µM (active) in test [4] and 64.1 µM (active) in test [6].

As to `O=C(C(Cl)(Cl)Cl)C(Cl)(Cl)Cl`, the Potency entry in test [1], in test [2], in [3], in [4], in test [9] and in test [5] was “inactive” in each case. The Potency result in [6] was “inactive”.

For the compound `C=CCCl`, the Potency result in [1], in [2], in [3], in test [4], in [5] and in test [6] was “inactive” throughout. Moreover, the call in [7] was inactive.
